This test relates to VDR:RXRa (NR concentration 270 nM, RXRa partner concentration 90 nM). Kind of test: PBM binding z-score (relative to random genomic background probes); higher = stronger binding; sequences stand for … in GC…GCGATTGACAGCGTAGAATGAAGG
How it is done: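 Protein-binding microarray (Agilent 4x180K custom design, double-stranded 60-nt probes: 5' GC cap, 34-nt variable region, 24-nt constant primer region; full probe sequence given). Purified or IVT nuclear receptor:RXRα heterodimers (3:1 NR:RXRα, mostly 270:90 nM) or homodimers were incubated for 1 h in PBS with 2% milk and no ligand, then detected with Alexa488 antibodies. Fluorescence from o1-orientation probes (~5 replicates averaged) was converted to z-scores against 500 random hg19 background probes. Variable regions are seed direct-repeat (DR0–DR5) sites, all their single-nucleotide variants and half-site ablations.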
GGAACGAGGGCAAAATTGATAGCATCTGTCGACG had a PBM binding z-score of 0.352.
With CCTACTGGGCCATCAGGTCATTGACATCAACGTT the figure was 1.64; with GCTATTAGTTGAAAGGGTAACCGAATGATTCTCG, 0.289; with TATAGCAGGCCAGAGGGTCACTCAAGAGGTACGG, 1.58.
The sequence TCAGACAGGTGAAGGTACCTCAGGTACGCAGTCG displayed a PBM binding z-score of 0.202.
As for CGTCCAAGGTCAAGGGTCAGTGAAGAGATGACGG, the PBM binding z-score was determined as 5.63.
With ACTTACGGGTTAACGAGGTTATAGCACGCGTATA the figure was 6.31.
ACAGACAGGTGAGTGAAGGTAACTTAGCTGGACG: the PBM binding z-score is -0.357.
TCTCGGAGGACACGAAGGGCAGAGCTTTCCAGAG: the PBM binding z-score was 0.0136.
In the case of AGAACGAGTGCAATGAGTTGATAGCACGGGTGGC, the PBM binding z-score was found to be 4.09.
The figure for TCGAGTAGGTTAGTCGTGGCATTCAGCCAACATA is -0.0269; for TAGCTTAGGTCATGCGGGCCAGTATAGTGTCGGC it is 3.13.
With CGTCCAACGTCAGAGAGGTCAGTGAATGCCGAGT the figure was 3.23; with TTGCCAAGGTGAAGGTCGTTGATCCCTCTGTAGA, 1.08; with AGAACGAGGGCACGCTGAGCTGATAGCAGAGTAG, 0.52.
Sequence TCGAGTAGGTTACCACTGGGGCATTCAGCTTTCT gave a PBM binding z-score of -0.368.
In turn, CCGACTGGGGCACAAAGGTTACCATACCATCCGG came in with a PBM binding z-score of 1.73.
With CCGCCTGGGGCAAGGTTACCATAACGCACAGCCA the figure was 0.149; with ATACCAAGGTGATCGTGGGGTCGTTGATACTAAC, 3.44; with CGTCCAAGTTCAGAGAGGTCAGTGAATGCCGAGT, 6.86.
With ACAGTCAGGTGATGAAGGTAACTCAGGCTATCAT the figure was -0.0524.
CTTCCAAGGTCAAGGTCAGTGAAAGAGACTCGAA returned a PBM binding z-score of 4.87.
GCTGCTAGGTCAACTGATGGTCAGCAAAAGCTCG gave a PBM binding z-score of 1.69.
As to CGTCCAAGGTCGTAGGAGGTCAGTGAAGACAGAT, the PBM binding z-score was 5.47.
As to CAAACTAGGTCACCGGAAGTTCAAAGTCCGCATG, the PBM binding z-score is 6.24.
The figure for CGTCCAAGGGCATAGGAGGTCAGTGAAGACAGAT is 3.99; for AGAATGAGGTTATACGTAGATCAGGGATGAAAGT it is 1.47.
As for TTACCAAGATGAGCTGAGGTCGTTGATCCAACTC, the PBM binding z-score is 1.35.
The figure for TCTTGTAGATCAAGCAGGTTAAGAACGCCTGAGT is 0.768; for TGAATGAGGTTTTAAGATCAGGGAACGTTGCAAA it is -0.241.
With TCTTGTAGATCTACAGGAGGTTAAGAAAGATCGA the figure was 0.41; with AGTCAAAGTTCATCTAGGTAACGCAAGATATGCT, 4.91.
Take CCTGCTAGGTCATGGTCAGCTCATCTACAGTATG: the PBM binding z-score stood at 1.8.
GCCACTGGGGCATCAGCAGGTTACCATAACTTAA had a PBM binding z-score of -0.378.
The figure for GCGACTGGTGCATCAGCAGGTTACCATAACTTAA is -0.435; for CCTATTAGTTGACCATAGGGGCAACCGAAGCTCG it is 0.497.
For the sequence GCTAGTTGGTGAGTAAAAGGTCACACACCGGTCG, the PBM binding z-score was 3.72.
Take ATATGTAGGTTAATGGTCATTCAGGTTGGTTCGC: the PBM binding z-score came out at 1.32.
As to CCTACTGGGCTAAAAAGGTCATTGATGCCGATAA, the PBM binding z-score turned out to be 4.33.
Turning to CATACTGGGCCAAAAAGGTCATTGATGCCGATAA, the PBM binding z-score is 5.08.

For the origin of these results see the supplement of paper PMC6555819.
